Compounds with a hit are over-represented: about 10% of the library has one in this group of screens.
GLS inhibitor: glutaminase GLS (human) inhibition | GLS enzymatic activity, qHTS titration | Potency, µM (top dose mostly 45.5 µM), for the others: at the highest dose activity change, negative = inhibition, actives largely listed as inhibitors | hit rate 0.21% among 410,000; also: % is scaled to controls: 0 for no effect and ±100 for the full control effect
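hKGA in 45 mM KH2PO4 pH 8.2, 0.02% Tween-20 with pin-transferred compounds; 1 mM L-glutamine (stock) plus glutamate oxidase/HRP/Amplex Red coupling added. Fluorescence read initially and after 30 min at RT.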
BAZ2B block: inhibitors of human BAZ2B bromodomain. AID 504333. hit rate 4.4% among 360,000. Q9UIF8. Potency, µM (titrated, usually from 114 µM), for inactives: at the top dose activity change, negative = inhibition, hits mostly inhibitors. AlphaScreen BAZ2B-H3K14Ac peptide displacement; also: % is scaled to controls: 0 for no effect and ±100 for the full control effect; nearly all actives have a fitted effect of over 60% in size
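BAZ2B 50 nM plus b-H3(5-23)K14Ac 50 nM, PBS pH 7.4/0.01% Tween-20, 30 min RT; compound added (max 110 uM), 30 min RT; streptavidin donor/Ni-chelate acceptor beads 10 ug/mL final, 20 min dark; AlphaScreen read.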
HP1b binding inh: inhibitors of HP1-beta chromodomain binding to methylated histone tails; P83916; AlphaScreen HP1-beta / biotin-H3K9me3 peptide binding; Potency, µM (titrated, usually from 114 µM), for inactives: top-dose activity change, negative = inhibition, usual class: inhibitors; hit rate 0.56% among 390,000; also: nearly all actives have a fitted effect of over 70% in size
Target sequence (P83916 whole entry, looked up): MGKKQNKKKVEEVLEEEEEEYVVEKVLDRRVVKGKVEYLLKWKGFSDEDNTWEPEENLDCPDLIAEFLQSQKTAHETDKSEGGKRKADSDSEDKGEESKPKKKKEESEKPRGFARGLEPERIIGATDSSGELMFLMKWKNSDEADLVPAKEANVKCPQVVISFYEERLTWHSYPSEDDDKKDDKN
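AlphaScreen: HP1-beta (50 nM) preformed 30 min with biotin-H3(1-18)K9me3 peptide (50 nM) in PBS pH 7.4, 0.01% Tween-20. Compound added for 30 min at RT, then streptavidin donor/nickel chelate acceptor beads (10 ug/mL) for 30 min.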
G9a inh: blocks human histone lysine methyltransferase G9a; G9a H3K9 monomethylation, AlphaScreen, 2 h; Potency, µM (highest dose often 102 µM), for inactives: at the top dose activity, negative = inhibition, actives largely listed as inhibitors; hit rate 8.8% among 350,000; Q96KQ7; also: % is scaled to controls: 0 for no effect and ±100 for the full control effect; nearly all actives have a fitted effect of over 75% in size
Target sequence (Q96KQ7 913-1193 limits assumed): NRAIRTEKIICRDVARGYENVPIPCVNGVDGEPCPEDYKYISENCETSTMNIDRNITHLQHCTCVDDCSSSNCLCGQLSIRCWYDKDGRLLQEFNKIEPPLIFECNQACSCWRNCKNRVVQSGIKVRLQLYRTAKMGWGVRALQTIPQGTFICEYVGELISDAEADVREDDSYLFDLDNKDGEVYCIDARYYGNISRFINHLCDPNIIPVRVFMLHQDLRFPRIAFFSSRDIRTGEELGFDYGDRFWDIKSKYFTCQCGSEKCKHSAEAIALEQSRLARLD
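Chemiluminescent proximity detection of H3K9 monomethylation, read after 10 min bead incubation in the dark. Reaction: 20 nM G9a, 500 nM biotin-H3K9 peptide, 20 uM SAM cofactor, 2 h, room temperature, following 15 min enzyme-compound preincubation.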
JMJD2A Tudor inh: inhibitors of human JMJD2A Tudor domain. AID 504339. hit rate 4.4% among 390,000. Potency, µM (doses to about 114 µM), for inactives: at the highest dose activity change, negative = inhibition, most hits filed as inhibitors. AlphaScreen JMJD2A-Tudor / H3K4me3 peptide binding; also: % is scaled to controls: 0 for no effect and ±100 for the full control effect; nearly all actives have a fitted effect of over 50% in size
* hit, by the source's call; ? = inconclusive; . = no result shown; [ ] = remark or other dose. Calls follow the shape of the dose curve; as a rule, active = well fitted curve in the direction sought with a large enough effect; inconclusive = small, poorly fitted or top-dose-only effect, or another doubt; inactive = no such curve, though single readings can be large; an effect the other way counts as inactive or inconclusive. Potency is read from the fitted curve at half-maximal effect.

SMILES	GLS inhibitor	BAZ2B block	HP1b binding inh	G9a inh	JMJD2A Tudor inh
COc1ccc(/C=C(\NC(=O)/C=C/c2ccco2)C(=O)NCCc2nc3ccccc3[nH]2)cc1	2%	50µM*	?	?	?
Cc1cc(Cc2cc(C)c(O)c(CO)c2)cc(CO)c1O	17%	.	-1%	.	-12%
CN(C)c1ccc(C(CNS(=O)(=O)c2cccc([N+](=O)[O-])c2)N2CCOCC2)cc1 (stereo unspecified)	2%	-36%	-5%	2%[0.501 µM]	?
O=C(CS(=O)(=O)c1ccccc1)N(CCCN1CCOCC1)c1nc2c(F)cccc2s1	-2%	-23%	30%	?	-14%
O=C1CC(c2ccc(S(=O)(=O)NC3CC3)cc2)CN1 (stereo unspecified)	15%	11%	22%	-7%	-8%
O=C(COC(=O)c1cc(=O)[nH]c(=O)[nH]1)Nc1cccc(Cl)c1	-8%	.	33%	.	-8%
CN1C(=O)c2cccc3c(S(=O)(=O)NCCc4ccccc4)ccc1c23	0%	41%	115%	31%	53%
COc1cc(C[C@@H](C)[C@@H](C)Cc2ccc(O)c(OC)c2)ccc1O	16%	.	15%	.	?
CN(C)c1ccc(N2CC(C)(C)C2=O)cc1	0%	-22%	-18%	10µM*	-27%
Cc1ccc(CSC2=Nc3ccccc3C3=NC(CCC(=O)N4CCN(c5ccccc5)CC4)C(=O)N23)cc1 (stereo unspecified)	-4%	-30%	7%	18µM*	-30%
COc1ccc(N2CCC(CNC(=S)Nc3ccc(C)cc3C)C2)cc1 (stereo unspecified)	29%	16µM*	?	?	28µM*
CCc1noc(C)c1C(=O)Nc1cc(Cl)ccc1N1CCOCC1	1%	1%	11%	14%[0.501 µM]	-6%
C=CCOC(=O)c1[nH]c2c(c1C)C(=O)CC(c1ccco1)C2 (stereo unspecified)	21%	50µM*	28µM*	?	20µM*
CC(C)(C)c1cc(C(=O)CCN2CCOCC2)cc(C(C)(C)C)c1O	-29%	2%	23%	50µM*	-9%
CC(=O)Nc1ccc(/C=C/c2nc3ccccc3[nH]c2=O)cc1	0%	1%	28%	?	-6%
CCCN1C(=O)/C(=C2\SC(=S)N(c3c(C)n(C)n(-c4ccccc4)c3=O)C2=O)c2ccccc21	-19%	-5%	28%	.	4%
CCN1CCn2c3c(c4cc(C)ccc42)CCCC31 (stereo unspecified)	19%	?	?	20µM*	?
Clc1ccc(-n2cnnn2)cc1	5%	0%	23%	4%	-15%
CC(=O)c1cccc(S(=O)(=O)NCCC(=O)Nc2ccc(S(N)(=O)=O)cc2)c1	1%	19%	35%	50µM*	9%
CCOc1ccc(Nc2nc(N3CCCC3)nc(N3CCN(c4ccc(OC)cc4)CC3)n2)cc1	8%	-35%	-2%	?	-13%
CCC(C)NC(=O)C1CCN(CCCc2ccccc2)CC1 (stereo unspecified)	-13%	50µM*	-28%	14µM*	10µM*
CCC1Sc2ccc(S(=O)(=O)CCC(=O)Nc3ccc(C(=O)OC)cc3)cc2NC1=O (stereo unspecified)	4%	?	?	11%[59 µM]	20µM*
CC1(C)C(=O)C=C[C@@]2(C)C1C=C[C@@]1(C)C2CC[C@@]2(C)C(c3ccoc3)OC(=O)C3OC312 (stereo partly specified)	.	.	.	-36%[2.33 µM]	.
CCCn1cnc2cc(NCc3ccccn3)ccc21	4%	50µM*	1%	10µM*	56µM*
O=C(O)c1ccccc1-c1ccccc1C(=O)Nc1cccc(Br)c1	0%	-25%	-24%	45µM*	-16%
COCCn1c(C)cc(/C=C2/NC(=O)N(Cc3ccc(C)cc3)C2=O)c1C	-30%	-28%	-12%	16µM*	-33%
Nn1cc(-c2ccccc2)nc1SCC(=O)N1CCN(S(=O)(=O)c2ccccc2)CC1	0%	?	9%	25µM*	-21%
Cc1ccc(CN2CCSCC2)c(C)c1	2%	?	?	4.5µM*	-100%
O=C(C[n+]1ccc(-c2cc(C(=O)Nc3cccc(C(F)(F)F)c3)c3ccccc3n2)cc1)c1cccc([N+](=O)[O-])c1	-8%	.	?	50µM*	-15%

Bioassay records from PubChem.
